From ChEMBL document CHEMBL4888484, “Replenishing the malaria drug discovery pipeline: Screening and hit evaluation of the MMV Hit Generation Library 1 (HGL1) against asexual blood stage Plasmodium falciparum ,using a nano luciferase reporter read-out” (2022)
Hit rate of the full screen: of about 4,800 compounds, about 410 (8.5%) showed an effect of 50% or more. Many of the other results were omitted from the sample, so strong results are more common in it than they were.

System: Plasmodium falciparum
Test: Confirmatory screen in NF54 pLDH assay, in single point, at 2uM, 72h
Format: functional, Erythrocyte
Conditions: timepoint 72 hour

SMILES	% Inhibition
CCOc1ccccc1NC(=O)c1cn(Cc2ccc(N)cc2)cn1	6%
C=CC1CN2CCC1CC2C12Nc3ccccc3C1(O)CCO2 (centres undefined)	-15%
c1cc(N2CC[C@@]3(CCCNC3)C2)c2sccc2n1	98%
CCCC(=O)N(C(=O)CCC)c1ccc2[nH]c(=O)oc2c1	-1%
O=C1NC(=O)C2(Cc3cc(C(F)(F)F)ccc3N3CCCCC32)C(=O)N1c1ccccc1 (centres undefined)	-21%
CCN(CC)C(=O)Oc1cc2nnnn2nc1-c1ccccc1	6%
O=C(NC[C@H]1C[C@@H]2CC[N@]1C[C@@H]2CN1CCC(Cc2ccccc2)CC1)Nc1ccccc1	27%
CNCCc1cc(OC)c(OC)c2c1ccc1cc(OC)c(OC)cc12	7%
CN1CCC2(CC1)CNc1ccccc12	0%
CC(C)(C)CC(C)(C)NCc1cccnc1	-1%
C[C@@H]1N=C(c2ccccc2)c2cc(Cl)ccc2N(CC(=O)Nc2cccc(C(F)(F)F)c2)C1=O	11%
O=C(N1CCN(C(c2ccccc2)c2ccccc2)CC1)C(O)(c1ccccc1)c1ccccc1	-14%
Cc1cc(C(=O)NC2CC(C)n3ccnc32)nn1C(C)C (centres undefined)	70%
O[C@@]1(Cc2ccccc2)CN2CCC1CC2	3%
COc1cnc(C(F)(F)F)nc1N1CCNCC1	9%
O=C(c1ccccc1)c1cc(Cl)ccc1NC(=O)[C@H]1CC(=O)N(c2ccc(F)cc2)C1	96%
O=C(NCc1ccc(Br)cn1)[C@H]1NCC12CCCC2	4%
O=C1NC(=O)C2(Cc3cccc(F)c3N3CCC(c4ccccc4)CC32)C(=O)N1c1ccccc1 (centres undefined)	-18%
COC(=O)CNc1cc(C)c([C@@](O)(C(=O)OC)C(F)(F)F)cc1OC	6%
Cc1c(C(=O)N2CCC3(CC2)OCCO3)oc2ccc3c(c12)[C@@H](O)CC1(CCCCC1)O3	10%
CN1CC[C@]2(CCN(c3ccnc4ccsc34)C2)C1	97%
O=C(Cc1noc2ccccc12)N1CC2CCCC(C1)N2	11%

SMILES	% Inhibition
COc1ccc(N2C[C@H]2c2ccncc2)cc1	12%
CCc1nsc(N2CCC3CCC(C2)N3C)n1 (centres undefined)	-12%
CCn1cnc2c(N3C4CCC3C(C(=O)OC(C)(C)C)C4)ncnc21 (centres undefined)	-8%
Cc1ccc(Cl)c(NC(=O)N2CCC[C@H](c3n[nH]c(=O)o3)C2)c1	2%
Clc1ccc(C2CC(c3cccnc3)Nc3ncnn32)cc1 (centres undefined)	-11%
Cn1cc(Br)cc1C(=O)C(Cl)(Cl)Cl	-6%
COc1ccc(CCN2C(=O)NC(=O)[C@@]3(Cc4c(ccc5ccccc45)N(C)C3)C2=O)cc1OC	6%
C=CCN(C)C[C@H]1CN2CC[C@H]1C[C@@H]2CNC(=O)Nc1ccc(OC(F)(F)F)cc1	17%
CCCS(=O)(=O)NC[C@H]1C[C@@H]2CCN1C[C@@H]2c1cc(C(CC)CC)nc(-c2ccncc2)n1	25%
CN1CC2(CN(Cc3cnc4ccc(Cl)cn34)C2)OC1=O	6%
CCC(CC)c1cc([C@H]2CN3CC[C@H]2C[C@@H]3CO)nc(-c2ccncc2)n1	24%
C[C@@H](Cc1ccc(O)cc1)NCc1cc[nH]n1	12%
O=C1CCN(C(=O)c2ccc(F)c(Cl)c2)CC1	13%
COCCn1ccc(C(=O)N[C@H]2CCc3nc(C(C)C)nn3C2)n1	1%
COc1ccc(-c2csc(-n3cc(C4=CCN(CCO)CC4)cn3)n2)cc1	40%
CC(CCc1ccccc1)N1C(=O)NC(=O)C2(Cc3c(ccc4ccccc34)N(C)C2)C1=O (centres undefined)	6%
COC(=O)COc1ccc(C#N)c(Cl)c1	1%
O=c1[nH]c2cc(NS(=O)(=O)c3ccc(C4CCCCC4)cc3)ccc2o1	-14%
Cc1cc(=O)c(OCC(=O)N2CCN([C@@H](c3ccccc3)c3ccc(Cl)cc3)CC2)c[nH]1	74%
CN(C)C(=O)Oc1cccc2ccc(CN3CCC(N4CCN(c5ccc(C(F)(F)F)cn5)CC4)CC3)nc12	5%
COc1cc(OCC(=O)N2CCN([C@@H](C)Cc3ccccc3)CC2)cc(OC)c1OC	3%
CCC(CC)c1cc([C@H]2CN3CC[C@H]2C[C@@H]3CNS(=O)(=O)Cc2ccccc2)nc(-c2ccncc2)n1	60%

SMILES	% Inhibition
O=C(Cc1cnc2ccccn12)N1C[C@H]2CC[C@@H](C1)N(Cc1ccccn1)C2	20%
CN1CCc2nc3ccc(F)cc3c(C(N)=O)c2C1	-10%
CCC(CC)c1cc([C@H]2CN3CC[C@H]2C[C@@H]3CNC(=O)Cc2cccs2)nc(-c2ccncc2)n1	7%
CN(C)[C@@H](Cn1c(=O)[nH]c2ccccc2c1=O)c1ccco1	-13%
O=C1CCN(C(=O)c2ccc(Cl)c(Cl)c2)CC1	12%
CN(C)c1ccccc1NS(=O)(=O)c1c(Br)cc2[nH]c(=O)oc2c1Cl	2%
Cc1ccccc1[C@H](C)NC1=NCCO1	6%
CC1CNCC(C)N1Cc1csc(C2CC2)n1 (centres undefined)	-9%
Cc1ccc(CN2CC(=O)N(C)CC23CCCCC3)nc1	-19%
C=CCCC(CN1C[C@H]2CC=CC[C@H]2C1)Oc1ncc(F)cn1 (some centres undefined)	64%
CN1CCC(N(C)C2CCCCC2N(C)C(=O)Cc2ccc(O)cc2)CC1 (centres undefined)	4%
CCN1C[C@]2(COC)CC[C@H](OC)[C@@]34C5C[C@@H]6[C@@H](OC)C[C@@](O)(C5[C@H]6OC(=O)c5ccccc5)[C@@H](CC23)C14 (some centres undefined)	13%
CN1CC2CN(Cc3ccccc3)CC(C1)C2=O	-5%
c1ccc2c(CCNC3(c4nnnn4C4CCCCC4)CCCCC3)c[nH]c2c1	16%
CC(=O)N(C1CCN(Cc2ccccc2)CC1)C1(C(=O)Nc2ccc3[nH]ccc3c2)CCN(C)CC1	101%
O=S(=O)(NC12CCCC1CNC2)c1onc(C2CC2)c1Cl (centres undefined)	97%
COC(=O)c1cc(OC)cc2[nH]c(=O)oc12	-17%
Cc1ccc(C2CC(c3cccnc3)Nc3ncnn32)cc1 (centres undefined)	7%
CC(C)(C)NC(=O)C1CC2CCCCC2CN1 (centres undefined)	2%
CC(C)N1C(=O)NC(=O)C2(Cc3ccccc3N3CCN(Cc4ccccc4)CC32)C1=O (centres undefined)	19%
